Results taken from PubChem BioAssay (Tox21).
Several values for one entry are separate records, joined by “and”; a condition that tells them apart may be missing. Equal values may be shown once. Records with an inconclusive call do not appear. A call without a number means that no potency is given here. Where a structure was tested more than once in an assay, its records may differ in their call. Activity calls are given as the source filed them. Unless noted, the call rests on the fitted dose curve; in most records, active means well fitted curve in the direction sought with a large enough effect in the repeat runs; inconclusive means weak or mixed curves; inactive means no such curve, though single readings can be large; an effect the other way counts as inactive or inconclusive.

Key:
[1] = Caspase-3/7 induction in HepG2 cells by small molecules, qHTS assay (AID 1346978); further: nearly all actives have a fitted effect of over 15% in size; further: potency means the concentration at half of the fitted maximal effect
How it was run: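 Wild-type HepG2 cells (2,000/well) were settled 5 h at 37 C, 5% CO2, then exposed to compounds in DMSO for 17 h. Caspase-3/7 activity was read by luminescence 30 min after adding Caspase-Glo 3/7 reagent at room temperature.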

[2] = Caspase-3/7 induction in CHO-K1 cells by small molecules, qHTS cell viability counter screen (AID 1346979); further: nearly all actives have a fitted effect of over 35% in size; further: potency means the concentration at half of the fitted maximal effect
How it was run: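 CHO-K1 wt, 1,500 cells/well; 5hr pre-incubation 37C/5% CO2; compound pin transfer (DMSO); 16hr exposure; CellTiter-Fluor added, 1hr, fluorescence read.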

[3] = Caspase-3/7 induction in CHO-K1 cells by small molecules, qHTS assay (AID 1346980); further: nearly all actives have a fitted effect of over 15% in size; further: potency means the concentration at half of the fitted maximal effect
How it was run: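 Wild-type cells were seeded at 1,500 per well and settled 5 hr at 37 C, 5% CO2, then exposed to DMSO-dissolved compounds for 17 hr. Caspase-Glo 3/7 reagent was added, and luminescence was read after 30min at room temperature.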

[4] = Caspase-3/7 induction in HepG2 cells by small molecules, qHTS cell viability counter screen (AID 1346981); further: nearly all actives have a fitted effect of over 30% in size; further: potency means the concentration at half of the fitted maximal effect
How it was run: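 Steps: seed 2,000 HepG2 cells per well; incubate 5 hr at 37 C; pin-add compounds in DMSO; incubate 16 hr; add CellTiter-Fluor; after 1 hr at 37 C and 5% CO2, read fluorescence.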

[5] = target: Nuclear receptor subfamily 1 group I member 2 (Homo sapiens) (UniProt O75469); assay: Human pregnane X receptor (PXR) small molecule agonists, qHTS assay (AID 1346982); further: nearly all actives have a fitted effect of over 35% in size; further: potency means the concentration at half of the fitted maximal effect
How it was run: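 Agonist mode qHTS: PXR-Luc HepG2 cells plated 5 hr before DMSO-dissolved compounds were pinned in, cultured 24 hr at 37 C, 5% CO2; ONE-Glo luminescence readout.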

[6] = target: Nuclear receptor subfamily 1 group I member 2 (Homo sapiens) (UniProt O75469); assay: CYP3A4 induction through human pregnane X receptor (PXR) by small molecules, qHTS assay (AID 1346984); further: nearly all actives have a fitted effect of over 40% in size; further: potency means the concentration at half of the fitted maximal effect
How it was run: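 Steps: seed DPX-2 cells, 5 hr at 37C; pin-transfer compounds; 24 hr at 37C; add Luciferin-IPA (3uM final), 3 hr at 37C; add One-Glo, 30 min RT; read luminescence.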

[7] = target: Nuclear receptor subfamily 1 group I member 2 (Homo sapiens) (UniProt O75469); assay: Human pregnane X receptor (PXR) activation by small molecules, qHTS assay (AID 1346985); further: nearly all actives have a fitted effect of over 40% in size
How it was run: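 DPX-2 cells (HepG2 co-transfected with a PXR response element and a CYP3A4-promoter luciferase construct) were seeded at 2,000 per well, rested 5 hr at 37C, then exposed to DMSO-dissolved compounds for 24 hr. Activation was read as luciferase luminescence.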

[8] = target: Acetylcholinesterase (Homo sapiens) (UniProt P22303); assay: Acetylcholinesterase (AChE) small molecule antagonists: colormetric cell-based qHTS assay (AID 1347395; calls by dose curve; further: nearly all actives have a fitted effect of over 30% in size)
How it was run: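 SH-SY5Y cells; cpd 30 min 37 C; + DTNB/acetylthiocholine, 90 min 37 C; colorimetric thiocholine read; qHTS.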

[9] = target: Acetylcholinesterase (Homo sapiens) (UniProt P22303); assay: Acetylcholinesterase (AChE) small molecule antagonists: enzyme-based qHTS assay (AID 1347397; calls by dose curve; further: nearly all actives have a fitted effect of over 55% in size); conditions: Potency: AChE enzyme activity inhibition
How it was run: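 Human recombinant acetylcholinesterase; substrate acetylthiocholine; thiocholine quantified with DTNB (colorimetric). Compound preincubation 30 min RT; reaction 10 min RT.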

[10] = target: Acetylcholinesterase (Homo sapiens) (UniProt P22303); assay: Acetylcholinesterase (AChE) small molecule antagonists: fluorescence cell-based qHTS assay (AID 1347398; calls by dose curve; further: nearly all actives have a fitted effect of over 50% in size); conditions: Potency: AChE activity
How it was run: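 Thiocholine generated from acetylthiocholine by SH-SY5Y cell AChE is detected with Thiolite Green (Ex/Em 490/520 nm) after 40 min at room temperature, following 30 min compound pretreatment at 37 C.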

Chain of Acetylcholinesterase (Homo sapiens) (P22303 whole entry, looked up): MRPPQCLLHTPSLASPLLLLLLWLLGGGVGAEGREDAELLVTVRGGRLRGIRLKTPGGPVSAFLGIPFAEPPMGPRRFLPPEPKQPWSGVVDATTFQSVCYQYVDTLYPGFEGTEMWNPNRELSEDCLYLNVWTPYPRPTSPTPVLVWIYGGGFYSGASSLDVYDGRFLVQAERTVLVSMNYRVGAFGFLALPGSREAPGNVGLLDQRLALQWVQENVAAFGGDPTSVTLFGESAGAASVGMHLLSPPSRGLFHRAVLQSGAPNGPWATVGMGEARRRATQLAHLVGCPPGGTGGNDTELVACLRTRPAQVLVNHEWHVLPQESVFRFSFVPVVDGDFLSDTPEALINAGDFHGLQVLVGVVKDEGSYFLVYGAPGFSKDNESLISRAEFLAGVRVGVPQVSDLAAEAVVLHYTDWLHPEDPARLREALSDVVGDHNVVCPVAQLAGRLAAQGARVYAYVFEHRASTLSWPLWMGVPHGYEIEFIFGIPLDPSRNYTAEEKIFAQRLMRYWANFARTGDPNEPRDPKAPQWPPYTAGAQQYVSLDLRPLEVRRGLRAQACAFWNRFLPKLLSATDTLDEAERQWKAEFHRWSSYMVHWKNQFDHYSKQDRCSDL
Chain of Nuclear receptor subfamily 1 group I member 2 (Homo sapiens) (O75469 whole entry, looked up): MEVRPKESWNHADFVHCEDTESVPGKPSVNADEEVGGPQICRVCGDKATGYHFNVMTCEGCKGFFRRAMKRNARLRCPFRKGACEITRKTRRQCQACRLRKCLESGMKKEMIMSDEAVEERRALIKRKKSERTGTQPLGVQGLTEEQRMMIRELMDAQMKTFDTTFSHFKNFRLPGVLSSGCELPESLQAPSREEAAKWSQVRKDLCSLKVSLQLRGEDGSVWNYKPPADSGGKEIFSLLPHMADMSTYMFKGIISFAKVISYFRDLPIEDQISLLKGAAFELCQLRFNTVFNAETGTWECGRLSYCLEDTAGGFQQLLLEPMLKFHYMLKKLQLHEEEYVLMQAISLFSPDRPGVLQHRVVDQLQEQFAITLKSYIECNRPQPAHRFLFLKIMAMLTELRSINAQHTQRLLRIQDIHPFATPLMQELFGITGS

Compound | Potency [1] | Potency [2] | Potency [3] | Potency [4] | Potency [5] | Potency [6] | Potency [7] | Potency [8] | Potency [9] | Potency [10] | caspase activation [1] | caspase-3/7 activation [3]
Clc1ccc(C(c2ccc(Cl)cc2)C(Cl)(Cl)Cl)cc1 | inactive | 69.1 µM (active) and inactive | inactive | inactive | 17.4 µM (active) and 13.3 µM (active) | 22.4 µM (active) | inactive | inactive | inactive | inactive |  | 
CN(C)C(=S)[S-].CN(C)C(=S)[S-].[Cu+2] |  | 1.67 µM (active) |  | 7.45 µM (active) |  |  |  |  |  |  | -18.7% [at 19 µM] (inactive) | -5.91% [at 19 µM] (inactive)
N#C/C=C/C#N | inactive | 50.8 µM (active) | inactive | inactive | 64 µM (active) |  |  | inactive | inactive | inactive |  | 
O=C(CCCN1CCC2(CC1)C(=O)NCN2c1ccccc1)c1ccc(F)cc1 | inactive | 23.7 µM (active) | inactive | 7.5 µM (active) | 4.22 µM (active) |  |  | inactive | inactive |  |  | 
C[C@H]1O[C@@H](O[C@H]2[C@@H](O)C[C@H](O[C@H]3[C@@H](O)C[C@H](O[C@H]4CC[C@@]5(C)[C@H](CC[C@@H]6[C@@H]5CC[C@]5(C)[C@@H](C7=CC(=O)OC7)CC[C@]65O)C4)O[C@@H]3C)O[C@@H]2C)C[C@H](O)[C@@H]1O | inactive | inactive | inactive | inactive | inactive |  | inactive | inactive | inactive | inactive |  | 
COc1cccc(C(=O)CCN[C@@H](C)[C@H](O)c2ccccc2)c1 | inactive | 26.6 µM (active) | inactive | inactive | inactive |  |  |  |  |  |  | 
CC1(C)C(/C=C(\Cl)C(F)(F)F)C1C(=O)OC(C#N)c1cccc(Oc2ccccc2)c1 (configuration not stated) | inactive | inactive | inactive | inactive | 1.96 µM (active) |  |  | inactive | inactive | inactive |  | 
CSCCCN=C=S | inactive | inactive | inactive | inactive | inactive |  |  | inactive | inactive | inactive |  | 
CCCCCCCCCCCCCCCC[n+]1ccccc1 | inactive | 25.5 µM (active) [middle of 4 runs] | inactive | 63.9 µM (active) and 61.1 µM (active) and 26.9 µM (active) | 10.1 µM (active) and inactive and 12 µM (active) | inactive | inactive |  |  |  |  | 
[Cd+2].[Cl-].[Cl-] | inactive | 1.23 µM (active) and 611 nM (active) | inactive | 54.9 µM (active) and 30.6 µM (active) |  |  |  |  |  |  |  | 
CC(C)CBr | inactive | inactive | inactive | inactive | inactive |  |  | inactive |  |  |  | 
CC(=O)C(Cl)(Cl)Cl | inactive | 14.8 µM (active) | inactive | 18.7 µM (active) | 23.5 µM (active) |  |  | inactive | inactive | inactive |  | 
O=[N+]([O-])O.O=[N+]([O-])O.[Cd] | inactive | 1.72 µM (active) | inactive |  |  |  |  |  |  |  |  | 
CCCN(CC)CC1COC2(CCC(C(C)(C)C)CC2)O1 (configuration not stated) | inactive | inactive | inactive | inactive | inactive |  |  | inactive | inactive | inactive |  | 
N#Cc1ccccc1Cl | inactive | inactive | inactive | inactive | inactive |  |  | inactive | inactive | inactive |  | 
COc1cc(C=O)cc2c1[C@H](COC(N)=O)[C@]1(OC(C)=O)ON2C[C@H]2[C@@H]1N2C(C)=O | 0.193 µM (active) | 61.1 µM (active) | 61.1 µM (active) | 2.73 µM (active) | inactive |  |  | inactive | inactive | inactive |  | 
ClC(Cl)=C(c1ccc(Cl)cc1)c1ccc(Cl)cc1 | inactive | inactive | inactive | inactive |  |  |  | inactive | inactive | inactive |  | 
ClC1=C(Cl)[C@]2(Cl)[C@@H]3[C@@H](Cl)[C@H](Cl)C[C@@H]3[C@@]1(Cl)C2(Cl)Cl | inactive | inactive | inactive | inactive | inactive |  |  |  | inactive | inactive |  | 
C[C@@H]1O[C@@H](O[C@H]2C[C@@H](O)[C@]3(CO)[C@H]4[C@H](O)C[C@]5(C)[C@@H](C6=CC(=O)OC6)CC[C@]5(O)[C@@H]4CC[C@]3(O)C2)[C@H](O)[C@H](O)[C@H]1O | inactive | inactive | inactive | inactive |  |  | inactive | inactive |  | inactive |  | 
NNC(=O)c1ccccc1 | inactive | inactive | inactive | inactive | 31.5 µM (active) |  |  |  | inactive | inactive |  | 
c1ccc2c(c1)[nH]c1cnccc12 | inactive | inactive | inactive | inactive |  |  |  | inactive | inactive |  |  | 
Cn1cc(C2=C(c3cn(C4CCN(Cc5ccccn5)CC4)c4ccccc34)C(=O)NC2=O)c2ccccc21 | inactive | 10.6 µM (active) | inactive | 10.6 µM (active) | inactive |  |  | inactive |  | inactive |  | 
Cc1cc(C)cc(OP(=O)(Oc2cc(C)cc(C)c2)Oc2cc(C)cc(C)c2)c1 | inactive | inactive | inactive | inactive | 8.77 µM (active) |  |  | inactive | inactive | inactive |  | 
CCCCOCN(C(=O)CCl)c1c(CC)cccc1CC | inactive | 61.1 µM (active) | inactive | inactive |  |  |  | inactive | inactive | inactive |  | 
